How the values were obtained:
Test in all cases: DAPPL (digital affinity profiling via proximity ligation, sequencing); 10 mM Tris-HCl pH 7.5, 50 mM NaCl, 1 mM DTT, 4% glycerol, room temperature, 30 min; GST-TFs on glutathione beads, 16-mer random dsDNA library, 0.1% formaldehyde crosslink after washing; high values mean tight binding
FEV = molecular target: T1, FEV (Homo sapiens, UniProt Q99581 1-238); details: protein: recombinant; tags: N-terminal GST; dsDNA, one strand shown
T1 sequence: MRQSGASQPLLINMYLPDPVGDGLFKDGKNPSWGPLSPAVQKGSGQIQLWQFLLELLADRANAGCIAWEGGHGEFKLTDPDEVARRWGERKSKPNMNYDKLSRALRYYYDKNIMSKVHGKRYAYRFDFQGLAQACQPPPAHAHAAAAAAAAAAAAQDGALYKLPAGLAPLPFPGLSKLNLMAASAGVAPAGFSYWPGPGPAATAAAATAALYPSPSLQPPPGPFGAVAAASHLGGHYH
How it was run: (§1)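 Sequencing on an Illumina NextSeq500 followed washing, crosslinking with 0.1% formaldehyde, proximity ligation (BsaI/T4 ligase, 1 h, 37 °C) and PCR amplification of pools that had been incubated for 30 min at room temperature with 200 nmole of a random double-stranded 16-mer DNA library in Tris/NaCl/DTT/glycerol buffer. Each pool held DNA-barcoded human transcription factors, expressed in yeast as GST fusions and captured on glutathione beads, plus a tag-only sample. Binding signal is a hexamer's read frequency for a factor divided by its frequency in the tag-only sample.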

ETV5 = ETV5 (Homo sapiens, UniProt P41161 1-510); details: protein: recombinant; tags: N-terminal GST; dsDNA, one strand shown
How it was run: as §1

HSF1 = HSF1 (Homo sapiens, UniProt Q00613 1-529); details: protein: recombinant; tags: N-terminal GST; chain copies: 3; dsDNA, one strand shown
How it was run: as §1

SPIC = molecular target: T2, SPIC (Homo sapiens, UniProt Q8N5J4 1-248); details: protein: recombinant; tags: N-terminal GST; dsDNA, one strand shown
T2 sequence: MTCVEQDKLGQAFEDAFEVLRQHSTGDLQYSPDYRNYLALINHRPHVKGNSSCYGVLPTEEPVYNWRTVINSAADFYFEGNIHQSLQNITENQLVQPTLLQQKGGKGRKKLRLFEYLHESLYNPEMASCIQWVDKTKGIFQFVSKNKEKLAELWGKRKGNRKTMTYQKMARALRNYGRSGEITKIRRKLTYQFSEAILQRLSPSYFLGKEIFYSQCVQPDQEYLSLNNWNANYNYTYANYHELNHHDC
How it was run: as §1

ELF4 = ELF4 (Homo sapiens, UniProt Q99607 1-663); details: protein: recombinant; tags: N-terminal GST; dsDNA, one strand shown
How it was run: as §1

ELK4 = molecular target: T3, ELK4 (Homo sapiens, UniProt P28324-2 1-405); details: protein: recombinant; tags: N-terminal GST; dsDNA, one strand shown
T3 sequence: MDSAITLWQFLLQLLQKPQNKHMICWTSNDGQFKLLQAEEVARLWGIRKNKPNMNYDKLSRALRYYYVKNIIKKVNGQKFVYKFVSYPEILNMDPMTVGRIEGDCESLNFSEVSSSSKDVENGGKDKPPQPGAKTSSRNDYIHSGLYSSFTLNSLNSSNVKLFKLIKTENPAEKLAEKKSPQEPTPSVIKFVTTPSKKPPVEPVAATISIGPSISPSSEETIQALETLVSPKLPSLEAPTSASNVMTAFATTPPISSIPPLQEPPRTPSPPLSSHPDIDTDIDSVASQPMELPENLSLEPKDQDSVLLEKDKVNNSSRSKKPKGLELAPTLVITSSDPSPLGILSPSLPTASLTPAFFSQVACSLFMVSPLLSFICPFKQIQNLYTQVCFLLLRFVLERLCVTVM
How it was run: as §1

ETV2 = molecular target: T4, ETV2 (Homo sapiens, UniProt O00321 1-342); details: protein: recombinant; tags: N-terminal GST; dsDNA, one strand shown
T4 sequence: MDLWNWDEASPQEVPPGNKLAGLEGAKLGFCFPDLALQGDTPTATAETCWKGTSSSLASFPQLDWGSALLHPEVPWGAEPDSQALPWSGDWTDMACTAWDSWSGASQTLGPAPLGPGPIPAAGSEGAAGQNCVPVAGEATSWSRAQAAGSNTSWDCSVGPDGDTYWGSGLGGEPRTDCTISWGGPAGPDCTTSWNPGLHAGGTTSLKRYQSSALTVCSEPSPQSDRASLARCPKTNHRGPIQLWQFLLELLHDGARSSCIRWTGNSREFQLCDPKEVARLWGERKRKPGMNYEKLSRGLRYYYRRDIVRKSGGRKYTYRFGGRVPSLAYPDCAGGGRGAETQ
How it was run: as §1

ELF3 = molecular target: T5, ELF3 (Homo sapiens, UniProt P78545 1-371); details: protein: recombinant; tags: N-terminal GST; dsDNA, one strand shown
T5 sequence: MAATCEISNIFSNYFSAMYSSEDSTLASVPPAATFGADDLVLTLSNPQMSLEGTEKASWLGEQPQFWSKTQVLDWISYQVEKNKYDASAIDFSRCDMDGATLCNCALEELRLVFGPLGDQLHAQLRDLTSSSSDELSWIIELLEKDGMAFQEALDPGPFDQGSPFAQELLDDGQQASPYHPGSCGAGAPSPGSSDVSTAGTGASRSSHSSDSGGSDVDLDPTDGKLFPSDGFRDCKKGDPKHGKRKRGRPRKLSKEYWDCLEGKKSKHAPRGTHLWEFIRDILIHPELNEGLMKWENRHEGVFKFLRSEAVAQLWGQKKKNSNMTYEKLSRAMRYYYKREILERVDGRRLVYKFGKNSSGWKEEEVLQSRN
How it was run: as §1

CRX = CRX (Homo sapiens, UniProt O43186 1-299); details: protein: recombinant; tags: N-terminal GST; dsDNA, one strand shown
How it was run: as §1

ETV1 = ETV1 (Homo sapiens, UniProt P50549 1-477); details: protein: recombinant; tags: N-terminal GST; dsDNA, one strand shown
How it was run: as §1

ETV3L = molecular target: T6, ETV3L (Homo sapiens, UniProt Q6ZN32 1-361); details: protein: recombinant; tags: N-terminal GST; dsDNA, one strand shown
T6 sequence: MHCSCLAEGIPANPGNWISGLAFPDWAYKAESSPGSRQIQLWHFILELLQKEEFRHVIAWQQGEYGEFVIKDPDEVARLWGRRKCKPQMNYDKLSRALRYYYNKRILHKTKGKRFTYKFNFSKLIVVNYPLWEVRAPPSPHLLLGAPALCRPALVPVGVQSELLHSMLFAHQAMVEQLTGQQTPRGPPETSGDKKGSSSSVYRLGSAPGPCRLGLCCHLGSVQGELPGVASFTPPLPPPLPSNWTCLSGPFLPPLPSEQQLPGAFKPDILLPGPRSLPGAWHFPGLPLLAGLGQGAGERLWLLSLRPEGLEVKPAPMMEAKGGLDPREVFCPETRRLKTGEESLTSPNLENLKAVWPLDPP
How it was run: as §1

ETS2 = molecular target: T7, ETS2 (Homo sapiens, UniProt P15036 1-469); details: protein: recombinant; tags: N-terminal GST; dsDNA, one strand shown
T7 sequence: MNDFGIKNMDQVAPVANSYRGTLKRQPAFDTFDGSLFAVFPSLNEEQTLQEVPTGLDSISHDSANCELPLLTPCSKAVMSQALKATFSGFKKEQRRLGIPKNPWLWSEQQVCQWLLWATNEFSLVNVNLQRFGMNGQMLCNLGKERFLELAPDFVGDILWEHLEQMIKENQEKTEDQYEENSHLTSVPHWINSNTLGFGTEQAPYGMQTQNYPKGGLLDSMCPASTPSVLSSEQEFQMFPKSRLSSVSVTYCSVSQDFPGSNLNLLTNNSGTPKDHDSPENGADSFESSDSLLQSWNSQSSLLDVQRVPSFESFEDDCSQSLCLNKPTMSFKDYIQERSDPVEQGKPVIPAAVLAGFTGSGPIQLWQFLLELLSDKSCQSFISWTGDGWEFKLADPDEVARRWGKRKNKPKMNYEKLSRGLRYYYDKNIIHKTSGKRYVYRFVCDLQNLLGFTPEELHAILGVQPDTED
How it was run: as §1

SPDEF = molecular target: T8, SPDEF (Homo sapiens, UniProt O95238 1-335); details: protein: recombinant; tags: N-terminal GST; dsDNA, one strand shown
T8 sequence: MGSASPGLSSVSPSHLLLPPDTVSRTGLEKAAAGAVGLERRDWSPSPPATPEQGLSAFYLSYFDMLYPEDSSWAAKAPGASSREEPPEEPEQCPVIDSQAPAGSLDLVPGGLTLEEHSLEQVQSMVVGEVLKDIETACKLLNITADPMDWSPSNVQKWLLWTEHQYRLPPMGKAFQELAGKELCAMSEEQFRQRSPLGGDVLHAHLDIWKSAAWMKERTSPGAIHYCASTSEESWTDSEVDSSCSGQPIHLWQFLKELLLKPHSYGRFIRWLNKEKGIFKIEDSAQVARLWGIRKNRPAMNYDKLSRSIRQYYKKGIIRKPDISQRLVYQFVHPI
How it was run: as §1

ETV7 = molecular target: T9, ETV7 (Homo sapiens, UniProt Q9Y603 1-341); details: protein: recombinant; tags: N-terminal GST; dsDNA, one strand shown
T9 sequence: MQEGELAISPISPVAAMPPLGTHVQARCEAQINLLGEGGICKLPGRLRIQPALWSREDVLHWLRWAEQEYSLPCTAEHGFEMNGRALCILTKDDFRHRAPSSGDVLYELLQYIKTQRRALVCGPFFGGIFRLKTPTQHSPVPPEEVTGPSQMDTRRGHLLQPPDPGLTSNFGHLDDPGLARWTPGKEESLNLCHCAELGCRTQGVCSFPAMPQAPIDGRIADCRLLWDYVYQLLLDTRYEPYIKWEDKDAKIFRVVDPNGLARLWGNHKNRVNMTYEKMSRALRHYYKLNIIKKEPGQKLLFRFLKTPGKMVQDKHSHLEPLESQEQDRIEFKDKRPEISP
How it was run: as §1

ELF5 = molecular target: T10, ELF5 (Homo sapiens, UniProt Q9UKW6-2 1-255); details: protein: recombinant; tags: N-terminal GST; dsDNA, one strand shown
T10 sequence: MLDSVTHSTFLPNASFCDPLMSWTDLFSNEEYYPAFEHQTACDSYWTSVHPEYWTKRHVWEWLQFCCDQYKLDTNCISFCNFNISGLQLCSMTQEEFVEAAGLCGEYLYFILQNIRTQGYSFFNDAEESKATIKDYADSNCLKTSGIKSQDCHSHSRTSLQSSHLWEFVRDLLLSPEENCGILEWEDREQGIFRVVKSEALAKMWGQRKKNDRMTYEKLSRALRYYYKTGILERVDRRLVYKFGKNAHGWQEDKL
How it was run: as §1

ETV3 = molecular target: T11, ETV3 (Homo sapiens, UniProt P41162-2 1-143); details: protein: recombinant; tags: N-terminal GST; dsDNA, one strand shown
T11 sequence: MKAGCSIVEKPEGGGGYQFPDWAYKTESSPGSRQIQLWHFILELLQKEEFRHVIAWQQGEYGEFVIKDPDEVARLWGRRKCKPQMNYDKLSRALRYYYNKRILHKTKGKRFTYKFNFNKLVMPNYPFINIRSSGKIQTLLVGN
How it was run: as §1

ETV6 = ETV6 (Homo sapiens, UniProt P41212 1-452); details: protein: recombinant; tags: N-terminal GST; dsDNA, one strand shown
How it was run: as §1

ETV6, sequence (P41212 whole entry): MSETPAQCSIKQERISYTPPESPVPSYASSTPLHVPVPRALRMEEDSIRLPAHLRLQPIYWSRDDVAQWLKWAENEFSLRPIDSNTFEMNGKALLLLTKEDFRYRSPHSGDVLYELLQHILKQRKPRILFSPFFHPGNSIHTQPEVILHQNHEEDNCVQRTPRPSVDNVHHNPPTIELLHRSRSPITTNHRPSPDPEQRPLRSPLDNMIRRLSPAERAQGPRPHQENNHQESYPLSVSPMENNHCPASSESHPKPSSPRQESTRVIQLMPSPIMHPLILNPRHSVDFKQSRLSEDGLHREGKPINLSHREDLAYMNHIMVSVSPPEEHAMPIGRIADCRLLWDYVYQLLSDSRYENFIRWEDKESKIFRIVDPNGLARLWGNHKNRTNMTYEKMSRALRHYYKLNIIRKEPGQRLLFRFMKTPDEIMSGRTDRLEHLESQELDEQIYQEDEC
ETV5, sequence (P41161 whole entry): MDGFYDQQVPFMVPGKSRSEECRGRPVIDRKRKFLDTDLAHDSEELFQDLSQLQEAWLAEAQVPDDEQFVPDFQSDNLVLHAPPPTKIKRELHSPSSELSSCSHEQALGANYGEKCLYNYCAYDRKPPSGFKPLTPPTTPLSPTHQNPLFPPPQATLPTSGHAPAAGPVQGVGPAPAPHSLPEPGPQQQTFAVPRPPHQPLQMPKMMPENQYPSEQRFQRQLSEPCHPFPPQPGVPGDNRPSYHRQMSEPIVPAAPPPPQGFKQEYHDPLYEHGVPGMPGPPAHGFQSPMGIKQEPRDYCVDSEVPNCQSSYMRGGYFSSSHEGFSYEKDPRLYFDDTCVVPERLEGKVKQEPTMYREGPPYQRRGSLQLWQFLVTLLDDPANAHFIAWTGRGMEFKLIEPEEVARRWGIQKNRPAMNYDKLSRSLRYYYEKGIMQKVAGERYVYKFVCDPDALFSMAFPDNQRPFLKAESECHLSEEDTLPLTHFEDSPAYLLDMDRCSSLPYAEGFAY
ELF4, sequence (Q99607 whole entry): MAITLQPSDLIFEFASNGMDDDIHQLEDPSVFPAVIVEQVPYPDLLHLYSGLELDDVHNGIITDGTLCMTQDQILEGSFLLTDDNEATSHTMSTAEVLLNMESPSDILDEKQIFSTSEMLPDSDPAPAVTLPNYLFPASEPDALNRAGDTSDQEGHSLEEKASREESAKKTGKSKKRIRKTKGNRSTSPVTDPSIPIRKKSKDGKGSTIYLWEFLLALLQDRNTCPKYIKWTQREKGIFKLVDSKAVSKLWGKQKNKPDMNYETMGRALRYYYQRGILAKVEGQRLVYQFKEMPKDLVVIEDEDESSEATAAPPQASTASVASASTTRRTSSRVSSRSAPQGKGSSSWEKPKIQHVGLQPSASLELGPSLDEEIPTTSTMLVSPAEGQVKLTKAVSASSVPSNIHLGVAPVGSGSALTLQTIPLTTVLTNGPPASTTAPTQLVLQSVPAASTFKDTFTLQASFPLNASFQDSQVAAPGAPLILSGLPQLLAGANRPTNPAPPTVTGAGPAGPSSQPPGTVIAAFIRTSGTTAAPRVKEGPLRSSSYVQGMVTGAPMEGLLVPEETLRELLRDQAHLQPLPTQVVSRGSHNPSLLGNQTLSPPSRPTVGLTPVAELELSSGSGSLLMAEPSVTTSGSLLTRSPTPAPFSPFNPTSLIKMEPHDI
CRX, sequence (O43186 whole entry): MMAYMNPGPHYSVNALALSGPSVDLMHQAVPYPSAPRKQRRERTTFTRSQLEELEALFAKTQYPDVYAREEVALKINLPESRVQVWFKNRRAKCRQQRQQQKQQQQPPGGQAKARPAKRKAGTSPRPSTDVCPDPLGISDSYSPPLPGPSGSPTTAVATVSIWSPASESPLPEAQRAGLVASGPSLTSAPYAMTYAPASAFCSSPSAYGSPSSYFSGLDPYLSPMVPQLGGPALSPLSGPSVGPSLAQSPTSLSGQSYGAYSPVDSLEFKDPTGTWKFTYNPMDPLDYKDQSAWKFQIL
ETV1, sequence (P50549 whole entry): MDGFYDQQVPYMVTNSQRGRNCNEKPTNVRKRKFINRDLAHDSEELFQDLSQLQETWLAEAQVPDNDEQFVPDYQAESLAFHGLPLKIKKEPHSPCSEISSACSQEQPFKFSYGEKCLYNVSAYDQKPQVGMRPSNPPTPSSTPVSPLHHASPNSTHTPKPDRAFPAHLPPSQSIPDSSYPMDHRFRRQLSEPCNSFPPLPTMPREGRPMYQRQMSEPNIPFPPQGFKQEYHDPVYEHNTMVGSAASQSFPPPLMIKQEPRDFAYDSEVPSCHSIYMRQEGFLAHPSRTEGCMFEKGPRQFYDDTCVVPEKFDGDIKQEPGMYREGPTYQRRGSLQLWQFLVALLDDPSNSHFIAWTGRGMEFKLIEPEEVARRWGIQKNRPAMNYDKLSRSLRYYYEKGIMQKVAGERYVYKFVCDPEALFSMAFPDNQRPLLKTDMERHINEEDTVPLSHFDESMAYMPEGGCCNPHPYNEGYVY
HSF1, sequence (Q00613 whole entry): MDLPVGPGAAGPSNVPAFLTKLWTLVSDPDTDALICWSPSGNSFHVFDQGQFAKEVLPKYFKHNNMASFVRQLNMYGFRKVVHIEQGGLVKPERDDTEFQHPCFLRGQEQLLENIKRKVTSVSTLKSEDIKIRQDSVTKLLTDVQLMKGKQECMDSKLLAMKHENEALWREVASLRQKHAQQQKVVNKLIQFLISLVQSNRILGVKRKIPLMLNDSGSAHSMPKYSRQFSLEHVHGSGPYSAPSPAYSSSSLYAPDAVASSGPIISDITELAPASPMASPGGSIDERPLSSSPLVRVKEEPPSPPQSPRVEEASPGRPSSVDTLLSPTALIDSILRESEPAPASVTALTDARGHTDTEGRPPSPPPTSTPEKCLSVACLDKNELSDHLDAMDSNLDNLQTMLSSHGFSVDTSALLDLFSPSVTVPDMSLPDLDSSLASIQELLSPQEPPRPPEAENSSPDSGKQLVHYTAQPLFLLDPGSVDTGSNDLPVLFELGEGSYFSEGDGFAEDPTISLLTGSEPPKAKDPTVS

TTATTA
binding signal (FEV): 1.09 fold enrichment (6-mer frequency, TF over GST control)
binding signal (ETV5): 1.14 fold enrichment (6-mer frequency, TF over GST control)
binding signal (HSF1): 1.75 fold enrichment (6-mer frequency, TF over GST control)
binding signal (SPIC): 1.31 fold enrichment (6-mer frequency, TF over GST control)
binding signal (ELF4): 1.18 fold enrichment (6-mer frequency, TF over GST control)
binding signal (ELK4): 1.03 fold enrichment (6-mer frequency, TF over GST control)
binding signal (ETV2): 1.2 fold enrichment (6-mer frequency, TF over GST control)
binding signal (ELF3): 1.09 fold enrichment (6-mer frequency, TF over GST control)
binding signal (CRX): 2.49 fold enrichment (6-mer frequency, TF over GST control)
binding signal (ETV1): 1.11 fold enrichment (6-mer frequency, TF over GST control)
binding signal (ETV3L): 1.11 fold enrichment (6-mer frequency, TF over GST control)
binding signal (ETS2): 1.07 fold enrichment (6-mer frequency, TF over GST control)
binding signal (SPDEF): 1.12 fold enrichment (6-mer frequency, TF over GST control)
binding signal (ETV7): 1.11 fold enrichment (6-mer frequency, TF over GST control)
binding signal (ELF5): 1.13 fold enrichment (6-mer frequency, TF over GST control)
binding signal (ETV3): 1.14 fold enrichment (6-mer frequency, TF over GST control)
binding signal (ETV6): 1.13 fold enrichment (6-mer frequency, TF over GST control)
